According to PubChem BioAssay AID1159580 (chemical genetic matrix, 2015):
Hit rate of the full screen: of about 5,500 compounds, about 2,000 (36%) were called active. Not shown: some 18% with an inconclusive outcome. No stated cut-off is given here; in the data, active means normalized growth mostly below about 0.91 (no sharp cut-off); inconclusive means no clear call, values can overlap the other calls; inactive means mostly above about 0.92. This is one part of the list.

Assay: chemical genetic growth profiling, strain panel (AID 1159580);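 further: tested at 20 µM; growth read once vehicle control cultures reached saturation at 30 °C; 1 = growth at the plate median or of vehicle wells; lower values mean less growth of the strain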
Conditions: growth OD
[1] = S. cerevisiae deletion strains, locus YAR019C, strain CDC15, active compounds read low
[2] = S. cerevisiae deletion strains, locus YBL105C, strain PKC1, active compounds read low
[3] = S. cerevisiae deletion strains, locus YBR135W, strain CKS1, active compounds read low
[4] = S. cerevisiae deletion strains, locus YBR136W, strain MEC1, active compounds read low
[5] = S. cerevisiae deletion strains, locus YBR160W, strain CDC28, active compounds read low
[6] = S. cerevisiae deletion strains, locus YDL017W, strain CDC7, active compounds read low
[7] = S. cerevisiae deletion strains, locus YDL028C, strain MPS1, active compounds read low
[8] = S. cerevisiae deletion strains, locus YDL101C, strain DUN1, active compounds read low
[9] = S. cerevisiae deletion strains, locus YDL108W, strain KIN28, active compounds read low
[10] = S. cerevisiae deletion strains, locus YDL132W, strain cdc53, active compounds read low
[11] = S. cerevisiae deletion strains, locus YDL214C, strain PRR2, active compounds read low
[12] = S. cerevisiae deletion strains, locus YDR052C, strain DBF4, active compounds read low
[13] = S. cerevisiae deletion strains, locus YDR054C, strain cdc34, active compounds read low
[14] = S. cerevisiae deletion strains, locus YDR226W, strain ADK1, active compounds read low
[15] = S. cerevisiae deletion strains, locus YDR477W, strain SNF1, active compounds read low
[16] = S. cerevisiae deletion strains, locus YER123W, strain YCK3, active compounds read low
[17] = S. cerevisiae deletion strains, locus YER133W, strain GLC7, active compounds read low
[18] = S. cerevisiae deletion strains, locus YFL009W, strain cdc4, active compounds read low
[19] = S. cerevisiae deletion strains, locus YFL029C, strain CAK1, active compounds read low
[20] = S. cerevisiae deletion strains, locus YFR003C, strain YPI1, active compounds read low
[21] = S. cerevisiae deletion strains, locus YFR019W, strain FAB1, active compounds read low
[22] = S. cerevisiae deletion strains, locus YFR028C, strain CDC14, active compounds read low
[23] = S. cerevisiae deletion strains, locus YGR040W, strain KSS1, active compounds read low
[24] = S. cerevisiae deletion strains, locus YGR052W, strain FMP48, active compounds read low
[25] = S. cerevisiae deletion strains, locus YGR092W, strain DBF2, active compounds read low
[26] = S. cerevisiae deletion strains, locus YHR030C, strain SLT2, active compounds read low
[27] = S. cerevisiae deletion strains, locus YHR079C, strain IRE1, active compounds read low
[28] = S. cerevisiae deletion strains, locus YHR082C, strain KSP1, active compounds read low
[29] = S. cerevisiae deletion strains, locus YHR205W, strain SCH9, active compounds read low
[30] = S. cerevisiae deletion strains, locus YIL147C, strain SLN1, active compounds read low
[31] = S. cerevisiae deletion strains, locus YJL095W, strain BCK1, active compounds read low
[32] = S. cerevisiae deletion strains, locus YJL128C, strain PBS2, active compounds read low
[33] = S. cerevisiae deletion strains, locus YJL157C, strain FAR1, active compounds read low
[34] = S. cerevisiae deletion strains, locus YJR016C, strain ILV3, active compounds read low
[35] = S. cerevisiae deletion strains, locus YJR066W, strain TOR1 (second series), active compounds read low
[36] = S. cerevisiae deletion strains, locus YJR066W, strain TOR1, active compounds read low
[37] = S. cerevisiae deletion strains, locus YKL048C, strain ELM1, active compounds read low
[38] = S. cerevisiae deletion strains, locus YKL067W, strain YNK1, active compounds read low
[39] = S. cerevisiae deletion strains, locus YKL101W, strain HSL1, active compounds read low
[40] = S. cerevisiae deletion strains, locus YKL193C, strain SDS22, active compounds read low
[41] = S. cerevisiae deletion strains, locus YKL203C, strain TOR2, active compounds read low
[42] = S. cerevisiae deletion strains, locus YLR113W, strain HOG1, active compounds read low
[43] = S. cerevisiae deletion strains, locus YLR133W, strain CKI1, active compounds read low
[44] = S. cerevisiae deletion strains, locus YLR403W, strain SFP1, active compounds read low
[45] = S. cerevisiae deletion strains, locus YML070W, strain DAK1, active compounds read low
[46] = S. cerevisiae deletion strains, locus YMR001C, strain CDC5, active compounds read low
[47] = S. cerevisiae deletion strains, locus YMR205C, strain PFK2 (second series), active compounds read low
[48] = S. cerevisiae deletion strains, locus YMR277W, strain FCP1, active compounds read low
[49] = S. cerevisiae deletion strains, locus YNL006W, strain LST8, active compounds read low
[50] = S. cerevisiae deletion strains, locus YNL020C, strain ARK1, active compounds read low
[51] = S. cerevisiae deletion strains, locus YNL161W, strain CBK1, active compounds read low
[52] = S. cerevisiae deletion strains, locus YNL183C, strain NPR1, active compounds read low
[53] = S. cerevisiae deletion strains, locus YNL207W, strain RIO2, active compounds read low
[54] = S. cerevisiae deletion strains, locus YNL222W, strain SSU72, active compounds read low
[55] = S. cerevisiae deletion strains, locus YNL307C, strain MCK1 (second series), active compounds read low
[56] = S. cerevisiae deletion strains, locus YOL078W, strain AVO1, active compounds read low
[57] = S. cerevisiae deletion strains, locus YOL136C, strain PFK27, active compounds read low
[58] = S. cerevisiae deletion strains, locus YOR061W, strain CKA2, active compounds read low
[59] = S. cerevisiae deletion strains, locus YOR119C, strain RIO1, active compounds read low
[60] = S. cerevisiae deletion strains, locus YOR231W, strain MKK1, active compounds read low
[61] = S. cerevisiae deletion strains, locus YOR329C, strain SCD5, active compounds read low
[62] = S. cerevisiae deletion strains, locus YPL031C, strain PHO85, active compounds read low
[63] = S. cerevisiae deletion strains, locus YPL153C, strain RAD53, active compounds read low
[64] = S. cerevisiae deletion strains, locus YPL204W, strain HRR25, active compounds read low
[65] = S. cerevisiae deletion strains, locus YPL209C, strain IPL1, active compounds read low
[66] = S. cerevisiae deletion strains, locus YPL256C, strain CLN2, active compounds read low
[67] = S. cerevisiae deletion strains, locus YPR025C, strain CCL1, active compounds read low
[68] = S. cerevisiae deletion strains, locus YPR106W, strain ISR1, active compounds read low
[69] = S. cerevisiae deletion strains, locus YPR111W, strain DBF20, active compounds read low
[70] = S. cerevisiae deletion strains, strain NNK1, active compounds read low
[71] = S. cerevisiae deletion strains, strain TSCII, active compounds read low
[72] = S. cerevisiae deletion strains, locus YAL013W, strain DEP1, active compounds read low
[73] = S. cerevisiae deletion strains, locus YDR150W, strain NUM1, active compounds read low
[74] = S. cerevisiae deletion strains, locus YJR075W, strain HOC1, active compounds read low
[75] = S. cerevisiae deletion strains, locus YMR307W, strain GAS1, active compounds read low
[76] = S. cerevisiae deletion strains, locus YNL153C, strain GIM3, active compounds read low
[77] = S. cerevisiae deletion strains, locus YNL322C, strain KRE1, active compounds read low

Measured: normalized growth

O=C1Nc2ccccc2/C1=C/c1ccc(C(F)(F)F)cc1Cl
active: [26] 0.741 | [42] 0.78 | [66] 0.827
inactive: [1] 0.978 | [2] 0.965 | [3] 0.966 | [4] 0.982 | [5] 0.979 | [6] 0.972 | [7] 0.977 | [8] 0.983 | [9] 0.974 | [10] 0.982 | [11] 0.884 | [12] 0.979 | [13] 0.958 | [14] 0.961 | [15] 0.93 | [16] 0.939 | [17] 0.953 | [18] 0.976 | [19] 0.979 | [20] 0.973 | [21] 0.979 | [22] 0.974 | [23] 0.931 | [24] 0.896 | [25] 0.905 | [27] 0.883 | [28] 0.934 | [29] 0.84 | [30] 0.973 | [31] 0.918 | [32] 0.903 | [33] 0.958 | [34] 0.98 | [35] 0.955 | [36] 0.899 | [37] 0.958 | [38] 0.877 | [39] 0.891 | [40] 0.969 | [41] 0.995 | [43] 0.932 | [44] 0.952 | [45] 0.936 | [46] 0.968 | [47] 0.931 | [48] 0.963 | [49] 0.979 | [50] 0.916 | [51] 0.972 | [52] 0.881 | [53] 0.98 | [54] 0.968 | [55] 0.882 | [56] 0.966 | [57] 0.93 | [58] 0.929 | [59] 0.926 | [60] 0.914 | [61] 0.972 | [62] 0.932 | [63] 0.934 | [64] 0.916 | [65] 0.974 | [67] 0.97 | [68] 0.958 | [69] 0.936 | [70] 0.97 | [71] 0.963

Clc1ccc(C=C2c3ccccc3-c3ccccc32)cc1
inactive: [72] 0.988 | S. cerevisiae deletion strains, locus YBR229C, strain ROT2, active compounds read low 0.973 | [8] 0.986 | S. cerevisiae deletion strains, locus YDL134C, strain PPH21, active compounds read low 1 | [73] 0.95 | S. cerevisiae deletion strains, locus YEL061C, strain CIN8, active compounds read low 0.99 | S. cerevisiae deletion strains, locus YGR078C, strain PAC10, active compounds read low 1 | [26] 0.873 | S. cerevisiae deletion strains, locus YHR087W, strain rtc3, active compounds read low 0.986 | S. cerevisiae deletion strains, locus YJL187C, strain SWE1, active compounds read low 1 | S. cerevisiae deletion strains, locus YJR043C, strain POL32, active compounds read low 0.981 | [74] 0.979 | S. cerevisiae deletion strains, locus YLR039C, strain RIC1, active compounds read low 0.967 | S. cerevisiae deletion strains, locus YLR058C, strain SHM2 (second series), active compounds read low 0.972 | S. cerevisiae deletion strains, locus YLR085C, strain ARP6, active compounds read low 0.996 | S. cerevisiae deletion strains, locus YLR262C, strain YPT6, active compounds read low 0.855 | S. cerevisiae deletion strains, locus YML094W, strain GIM5, active compounds read low 1.03 | S. cerevisiae deletion strains, locus YMR219W, strain ESC1, active compounds read low 0.988 | S. cerevisiae deletion strains, locus YMR263W, strain SAP30, active compounds read low 0.983 | [75] 1.03 | S. cerevisiae deletion strains, locus YNL128W, strain TEP1, active compounds read low 0.984 | [76] 0.965 | S. cerevisiae deletion strains, locus YNL298W, strain CLA4 (second series), active compounds read low 0.949 | [77] 1 | S. cerevisiae deletion strains, locus YNR030W, strain Alg12, active compounds read low 0.957 | S. cerevisiae deletion strains, locus YPL055C, strain LGE1, active compounds read low 1.01 | S. cerevisiae deletion strains, locus YPL241C, strain CIN2, active compounds read low 0.995 | S. cerevisiae deletion strains, locus YPR135W, strain CTF4, active compounds read low 0.855 | S. cerevisiae strains, strain wild type, active compounds read low 0.961

CN1C[C@H](C(=O)N[C@]2(C)C[C@@]3(O)C4CCCN4C(=O)[C@H](Cc4ccccc4)N3C2=O)C=C2c3cccc4[nH]cc(c34)C[C@H]21 (stereo partly drawn)
inactive: [26] 0.986 | [27] 0.994 | [31] 0.958 | [36] 0.945 | [42] 1 | [52] 0.944 | [60] 0.997 | [66] 0.981

O=C1Nc2ccccc2/C1=C/c1ccc(Oc2ccccc2)nc1
inactive: [1] 0.965 | [2] 0.959 | [3] 0.957 | [4] 0.975 | [5] 0.962 | [6] 0.973 | [7] 0.966 | [8] 0.96 | [9] 0.967 | [10] 0.962 | [11] 0.866 | [12] 0.98 | [13] 0.948 | [14] 0.96 | [15] 0.874 | [16] 0.885 | [17] 0.898 | [18] 0.959 | [19] 0.975 | [20] 0.964 | [21] 0.95 | [22] 0.959 | [23] 0.892 | [24] 0.844 | [25] 0.803 | [27] 0.836 | [28] 0.82 | [29] 0.788 | [30] 0.947 | [31] 0.835 | [32] 0.877 | [33] 0.891 | [34] 0.967 | [35] 0.851 | [36] 0.775 | [37] 0.894 | [38] 0.857 | [39] 0.879 | [40] 0.959 | [41] 0.944 | [43] 0.86 | [44] 0.826 | [45] 0.915 | [46] 0.967 | [47] 0.889 | [48] 0.95 | [49] 0.975 | [50] 0.869 | [51] 0.976 | [52] 0.811 | [53] 0.962 | [54] 0.956 | [55] 0.843 | [56] 0.962 | [57] 0.897 | [58] 0.843 | [59] 0.867 | [60] 0.858 | [61] 0.967 | [62] 0.858 | [63] 0.845 | [64] 0.847 | [65] 0.971 | [67] 0.956 | [68] 0.957 | [69] 0.945 | [70] 0.971 | [71] 0.965
active: [26] 0.615 | [42] 0.846 | [66] 0.859

COc1cc(OC)c(/C=C2/C(=O)Nc3ccccc32)c(OC)c1
inactive: [72] 1.01 | S. cerevisiae deletion strains, locus YAL040C, strain CLN3, active compounds read low 0.983 | S. cerevisiae deletion strains, locus YCL061C, strain MRC1 (second series), active compounds read low 1.01 | [73] 1.01 | S. cerevisiae deletion strains, locus YDR363W, strain ESC2, active compounds read low 0.984 | S. cerevisiae deletion strains, locus YER002W, strain NOP16, active compounds read low 1.02 | [74] 1.01 | [75] 1.01 | [76] 0.914 | S. cerevisiae deletion strains, locus YNL175C, strain NOP13, active compounds read low 0.972 | S. cerevisiae deletion strains, locus YNL197C, strain WHI3, active compounds read low 0.979 | S. cerevisiae deletion strains, locus YNL224C, strain SQS1, active compounds read low 0.996 | [77] 1 | S. cerevisiae deletion strains, locus YOR083W, strain WHI5 (second series), active compounds read low 0.967
